Where “and” joins values, the source holds several entries; their conditions need not be identical. Identical values can stand only once. Results filed as inconclusive are left out. Unmarked numbers belong to inactive results. Calls of active or inactive are those of the source. Calls follow the shape of the dose curve; as a rule, active = well fitted activation curve with a large enough effect; inconclusive = small, poorly fitted or top-dose-only effect; inactive = no such curve, though single readings can be large or run the other way.
The compounds below were run against Cellular tumor antigen p53 (Homo sapiens) (UniProt P04637) (assay: Primary qHTS for small molecule compounds that upregulate eGFP-tagged delta133p53alpha (in N-terminal) cells. (AID 2060322; also: nearly all actives have a fitted effect of over 75% in size;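 as to activation: cells pre-induced with doxycycline then dosed without doxycycline; series mostly up to about 56 µM; 0% = DMSO vehicle and 100% = reference activator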)). Conditions: NCI-H358 eGFP-delta133p53alpha fluorescence, 24 h; activation: hits give high values.
Source text: Assay Development and Screening Technology
National Center for Advancing Translational Sciences (NCATS),
National Institute of Health (NIH), Rockville, Maryland
Cellular senescence (CS) is one of the hallmarks of aging and age-related diseases. Senescent cells are characterized by an irreversible growth arrest, an increase in senescence-associated beta-galactosidase (SA-beta-gal) activity and p16INK4a expression, an activation of the DNA damage response pathways, and the emergence of a senescence-associated secretory phenotype (SASP).
Delta133p53alpha, a human/primate-specific p53 protein isoform, delays or inhibits the induction of CS and SASP in various types of human cells, including progeria-derived fibroblasts, primary normal astrocytes, and CD8+ T lymphocytes. Induction of delta133p53alpha with small molecule compounds may provide therapeutic opportunities for inhibition of senescence/SASP-associated pathologies in progeria syndromes, astrocyte-mediated neuroprotection in neurodegenerative diseases, and possibly prevention and treatment of a wider range of senescence- and aging-associated diseases.
Here we report the development and validation of a cell-based quantitative high throughput screening (qHTS) assay in 1,536-well format. This qHTS assay uses the NCI-H358 cell line with doxycycline-inducible expression of enhanced green fluorescent protein (eGFP)-tagged delta133p53alpha, which allows efficient and highly quantitative measurement of the protein levels.
PROTOCOL TABLE (as described by Inglese J, Shamu CE and Guy RK. 2007)
SEQUENCE No. (e.g., 1, 2, 3, etc.); […] (e.g., Cells, Incubation, Reagent, etc.); VALUE; DESCRIPTION.
1; Cells; 4uL; 800 doxycycline treated cells / well in doxycycline-free media, 1536-well black, clear-bottom low base Aurora microplates.
2; Compounds; 23 nL; Kalypsis pin tool (Wako) equipped with 1536-well pin heads, 5-azacytidine positive control.
3; Incubation; 24 hr; 37C, 5% CO2; 95% relative humidity.
4; Aspiration; 1x; BioTek EL406 washer dispenser (Agilent).
5; Fixing; 3.5% paraformaldehyde, BioTek EL406 washer dispenser (Agilent).
6; Washing; 1x PBS; BioTek EL406 washer dispenser (Agilent).
7; Nuclei staining; 1:1000 dilution of Hoechst 33342 (Thermofisher), BioTek EL406 washer dispenser (Agilent).
8; Incubation; 20 min; in the dark at room temperature.
9; Washing; 2x, 1x PBS (ThermoFisher), BioTek EL406 washer dispenser (Agilent).
10; Reagent; 10 uL; 1x PBS per well, sealed with clear adhesive tape.
NOTES (numbers refer to sequence numbers above).
1. NCI-H358 cells expressing eGFP-tagged delta133p53alpha were grown in T75 culture flasks and treated with doxycycline for 24h, at 10 ng/ml for eGFP-D133p53a cells (N-terminal cell) and 100 ng/ml for D133p53a-eGFP cells (C-terminal cells). Cells were trypsinized, counted using a Counted 3 Automated Cell Counter (Thermo Fisher), and diluted to a concentration of 200,000 cells/ml. A Multidrop Combi Reagent Dispenser (ThermoFisher) was used to dispense 800 cells/well in […] of doxycycline-free media, into 1536-well black/clear bottom low base plates (AuroraMicroplates).
2. After plating cells, 23 nl of compound library, DMSO vehicle control or positive control (5-azacytidine) were transferred by Pin Tool (Wako). The plate map layout was the same for each plate: (column 1) non-doxycycline treated cells + DMSO vehicle control; (column 2) doxycycline treated cells + DMSO vehicle control baseline; (column 3) doxycycline treated cells + positive control 57.5 uM final concentration 5-azacytidine; (column 4) doxycycline treated cells + serial dilution of 5-azacytidine, 16-point 1:2 titration spanning 1.8 nM to […] final concentration; (columns 5-48) doxycycline treated cells + titration of library compounds.
3. Cells were incubated at 37 °C, 5 % CO2, 95% RH with breathable metal lid for 24h.
4-10. […] After two washes, 10 ul of 1X PBS (Thermo Fisher) was dispensed to each well. Clear adhesive plate seals (VWR) were applied and plates stored at 4 °C.
11. […]
Potency is read from the fitted curve at half-maximal effect.

Cellular tumor antigen p53 (Homo sapiens), sequence (P04637 whole entry, looked up): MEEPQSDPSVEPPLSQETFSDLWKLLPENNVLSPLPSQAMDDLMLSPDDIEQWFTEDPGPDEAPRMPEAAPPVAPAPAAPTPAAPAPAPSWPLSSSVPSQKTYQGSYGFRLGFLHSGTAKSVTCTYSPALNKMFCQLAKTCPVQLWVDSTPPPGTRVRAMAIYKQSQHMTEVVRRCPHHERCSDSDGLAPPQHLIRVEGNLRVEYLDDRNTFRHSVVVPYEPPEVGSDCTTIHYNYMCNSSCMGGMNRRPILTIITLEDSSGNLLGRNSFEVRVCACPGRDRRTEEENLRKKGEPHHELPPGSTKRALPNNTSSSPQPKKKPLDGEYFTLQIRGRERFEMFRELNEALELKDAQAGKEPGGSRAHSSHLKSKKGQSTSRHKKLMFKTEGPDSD

Point of comparison: `CC12CC(O)C(O)C=C1c1cc(O)cc(O)c1C(=O)O2` (stereo not given), activation -7.63%. Against it:
- O=C(NCCCn1ccnc1)c1cc(-c2ccco2)on1 — lower, -9.07%
- C[C@@]1(O)[C@H](O)[C@@H](CO)O[C@H]1n1ccc(N)nc1=O — higher, 0.333%
- CCOc1ccn(-c2ccc(F)cc2)c(=O)c1C(=O)Nc1ccc(Oc2ccnc(N)c2Cl)c(F)c1 — higher, 49.1%
- COc1ccc2cccc(CCNC(C)=O)c2c1 — higher, 3.03%
- CC(C)C[C@H](CC(=O)O)C(=O)N[C@@H](Cc1c[nH]c2ccccc12)C(=O)N[C@@H](C)c1ccccc1 — lower, -21.8%
- O=c1[nH]c2cccc(N3CCN(Cc4ccc(-c5ccccc5)cc4)CC3)c2o1 — higher, -3.82%
- Cc1ccsc1C(=CCCN1CCC[C@@H](C(=O)O)C1)c1sccc1C — lower, -19.8%
- COc1cc(/C=C/C(=O)OC[C@H]2O[C@@](CO)(O[C@H]3O[C@H](CO)[C@@H](O)[C@H](O)[C@H]3O)[C@@H](OC(=O)/C=C/c3ccc(O)c(OC)c3)[C@@H]2O)ccc1O — higher, -3.82%
- C=CCNC(N)=S — higher, -2.82%
- CC1(C)O[C@@H]2C[C@H]3[C@@H]4CCC5=CC(=O)C=C[C@]5(C)[C@@]4(F)[C@@H](O)C[C@]3(C)[C@]2(C(=O)CO)O1 — lower, -9.6%
- C=C1CCC2C(C)(C(=O)O)CC(O)CC2(C)C1CC/C(C)=C/C(=O)O (stereo not given) — lower, -9.92%
- Oc1ccc(Nc2nc(-c3ccc(Cl)cc3)cs2)cc1 — higher, 24.1%
- Cc1oc(-c2ccccc2)nc1CCC(=O)c1ccc(CC2SC(=O)NC2=O)cc1 (stereo not given) — higher, -3.95%
- CCC[C@@H](NC(=O)N1C(=O)C(CC)(CC)[C@@H]1Oc1ccc(C(=O)N2CCN(C)CC2)cc1)c1ccc2c(c1)OCO2 — lower, -10.5%
- COC(=O)/C=C/C=C/C(=O)OC1C=C2COC(=O)C2(O)C2(C)CCCC(C)(C)C12 (stereo not given) — higher, -4.58%
- CCN1C(=O)C=CC1=O — lower, -15.7%
- O=c1[nH]c2ccccc2c(=O)n1CCCl — higher, 6.21%
- Cc1ccccc1-n1nc(-c2c(-c3ccc(F)cc3)nn3c2NC[C@@H](CO)C3)ccc1=O — higher, 2.68%
- CN(C)C1CCN(C(=O)c2ccc(NC(=O)Nc3nc(N4CCOCC4)nc(N4CCOCC4)n3)cc2)CC1 — lower, -12.1%
- OC(c1cc(C(F)(F)F)nc2c(C(F)(F)F)cccc12)C1CCCCN1 (stereo not given) — higher, -0.154%
- CCOc1nc2c(N)ncnc2n1CC — lower, -10%
- O=Cc1ccc(O)c(O)c1O — higher, -4.18%
- COc1ccc(OC)c(C(O)CNC(=O)CN)c1 (stereo not given) — higher, 8.47%
- Cc1cnc(C(=O)O)c[n+]1[O-] — lower, -19.2%
- CC(C)CCC(=O)CC1c2ccccc2C(=O)N1c1ccc2ccc(Cl)nc2n1 (stereo not given) — higher, 0.477%
- CCn1nc(C2CCN(C(=O)CCO)CC2)nc1-c1cnc(N)c(-c2nnc(C(C)(C)C)o2)n1 — higher, 6.33%
- O=[N+]([O-])c1ccc(/C=N\O)o1 — higher, 11.9%
- CC=C(C(=CC)c1ccc(O)cc1)c1ccc(O)cc1 — higher, -4.09%
- CCOC(=O)Nc1ccc2c(c1)N(C(=O)CCN1CCOCC1)c1ccccc1S2 — higher, 4.18%
- O=C(Nc1ccc(F)cc1)N1CCc2ccccc2C1c1ccc(C(F)(F)F)cc1 (stereo not given) — higher, 13.4%
- C[C@H]1CC(=O)Nc2cccc(-c3cnn(C(C)(C)C)c3)c2N1 — lower, -12.5%
- O=C(CCl)Nc1ccc(S(=O)(=O)c2ccc(NC(=O)CCl)cc2)cc1 — higher, 4.47%

`Cc1cn2cc(C(=O)N(C)CCO)cc(N[C@@H]3CCOc4cccc(C)c43)c2n1` was tested, and the activation was -18% and -4.46%.
`CN(C)C(=O)[C@H](O)[C@H](Cc1ccccc1)NC(=O)c1cc2cc(Cl)ccc2[nH]1` was tested, and the activation was -2.47% and -33.3% and 7.64%.
`CC(C)[C@@H](CS(=O)(=O)C(C)C)N1C(=O)[C@@](C)(CC(=O)O)C[C@H](c2cccc(Cl)c2)[C@H]1c1ccc(Cl)cc1` was tested, and the activation was 0.955% and -3.88%.

`C1=C/COCc2cc(ccc2OCCN2CCCC2)Nc2nccc(n2)-c2cccc(c2)COC/1` was tested, and the Potency was 15.3 µM (active).
In the case of `C=CC(=O)Nc1cc(Nc2nccc(-c3cn(C)c4ccccc34)n2)c(OC)cc1N(C)CCN(C)C`, the Potency is reported as 3.79 µM (active).
With `Cc1sc2c(c1C)C(c1ccc(Cl)cc1)=N[C@H](CC(=O)NCCCCNC(=O)COc1cccc3c1C(=O)N([C@H]1CCC(=O)NC1=O)C3=O)c1nnc(C)n1-2` the Potency was 1.69 µM (active).
For `O=C(Nc1nc2cc(C(F)(F)F)cc(NC3CC3)n2n1)c1cccnc1`, the Potency was 4.78 µM (active).
